tim23-1 inh – inhibits growth of tim23-1 mutant yeast | inhibition, % at 20 µM | actives 1.3% (n = 330,000) | AID 463212 | S. cerevisiae tim23-1 growth, BacTiter-Glo luminescence, 24 h;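 active = growth inhibition of the mutant yeast at or above 50%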;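 note: temperature-sensitive mutant grown at 25 °C; plate controls were DMSO-treated mutant yeast for no effect and medium wells lacking yeast for full effect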
ATG4B inhibitor – ATG4B (human) cysteine protease inhibition | Q9Y4P1 | ATG4B cleavage of LC3-PLA2, NBD-HPC fluorescence, 1 h | inhibition, % at 8.33 µM | actives 0.51% (n = 340,000) | AID 504462; in the data active = inhibition above about 40%
Target sequence (Q9Y4P1 whole entry, looked up): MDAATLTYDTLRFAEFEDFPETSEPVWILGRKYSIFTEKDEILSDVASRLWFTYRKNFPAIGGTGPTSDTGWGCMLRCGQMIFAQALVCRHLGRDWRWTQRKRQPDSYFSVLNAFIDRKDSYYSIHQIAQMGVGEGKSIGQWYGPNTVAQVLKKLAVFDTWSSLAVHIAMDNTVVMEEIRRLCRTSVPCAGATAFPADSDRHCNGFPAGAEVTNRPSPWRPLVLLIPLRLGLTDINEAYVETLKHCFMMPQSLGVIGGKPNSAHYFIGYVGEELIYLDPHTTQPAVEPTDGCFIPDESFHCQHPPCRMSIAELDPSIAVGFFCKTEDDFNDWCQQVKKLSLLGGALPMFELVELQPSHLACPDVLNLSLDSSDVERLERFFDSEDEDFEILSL
tim10-1 inh – inhibits growth of tim10-1 mutant yeast; S. cerevisiae tim10-1 ts strain growth, BacTiter-Glo, 24 h; actives 2.2% (n = 330,000); inhibition, % at 20 µM;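 active = inhibition of at least 40%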;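 note: mutant grown at 25 °C; 0% = DMSO wells with yeast and 100% = wells holding no yeast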
TIM10 inh – inhibits growth of TIM10 yeast strain; inhibition, % at 10 µM; actives 1.4% (n = 330,000); S. cerevisiae TIM10 strain growth, BacTiter-Glo luminescence, 24 h;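 active = inhibition of 40% or more at the single tested concentration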;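 note: wild-type TIM10 isogenic control strain grown at permissive 25 °C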
SKKanGAS inh – SKKanGAS growth inhibition; actives 1.3% (n = 300,000); inhibition, % at 7.5 µM; S. pyogenes SKKanGAS, kanamycin growth, BacTiter-Glo, 6 h;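 active = mean replicate score, as percent of positive control median, at least 50; inconclusive = mean below 50 but one replicate at or above 50; inactive = mean and every replicate below 50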;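 note: strain carries kanamycin resistance gene driven by streptokinase promoter and grows in 40 µg/ml kanamycin; loss of luminescence reflects streptokinase promoter inhibition or plain growth inhibition; 0% = median of DMSO wells and 100% = positive control at its reference dose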
PfHsp90 yeast 2 – inhibits growth of yeast expressing Plasmodium falciparum Hsp90. S. cerevisiae expressing PfHsp90, BacTiter-Glo ATP, 48 h; yeast lacking PDR1 and PDR3 efflux regulators. inhibition, % at 9.4 µM. actives 0.32% (n = 310,000);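 active = every replicate shows inhibition above about 80%, whatever the replicate mean, limit read from the data; inconclusive = mean inhibition reaches the set limit but some replicate falls short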;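 note: 0% = DMSO neutral controls and 100% = 20 µM radicicol positive controls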
ATG4B confirm – confirmation of human ATG4B inhibitors; shares compounds with ATG4B inhibitor; ATG4B protease fluorescent substrate cleavage assay; inhibition, % at 8.33 µM; actives 92% (n = 320); in the data active = inhibition above about 39%
PLA2 ctr – PLA2 (human) inhibition in ATG4B counter-screen. shares compounds with ATG4B inhibitor. purified PLA2, NBD-C6-HPC fluorescence, 45 min. inhibition, % at 8.33 µM. actives 66% (n = 1,600). AID 588402; in the data active = inhibition above about 50%
Target sequence (P04054 whole entry, looked up): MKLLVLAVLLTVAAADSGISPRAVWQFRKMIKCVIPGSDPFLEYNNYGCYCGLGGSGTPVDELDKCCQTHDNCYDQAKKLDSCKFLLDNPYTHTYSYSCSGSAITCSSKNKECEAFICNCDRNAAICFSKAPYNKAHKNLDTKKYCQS
* marks the source's active call; other numbers are inactive results; ? = inconclusive; / = no result shown. Rows were chosen to be rich in hits. Some 4.7% of all compounds tested hit in one or more screens of this group.

SMILES	tim23-1 inh	ATG4B inhibitor	tim10-1 inh	TIM10 inh	SKKanGAS inh	PfHsp90 yeast 2	PLA2 ctr	others
CCn1c(SCc2ccccc2Cl)nc2nc3c(cc2c1=O)CCCC3	/	40*	/	/	41	9	27	ATG4B confirm=66*
O=C(N/N=C/c1coc2ccccc2c1=O)c1cn(-c2ccccc2)nc1-c1ccccc1	43	92*	18	28	-1	-15	94*
COc1ccc(C(=O)Nc2c(O)ccc3ccccc23)cc1OC	4	7	-6	-2	3	16	/
C=CCc1ccccc1OCC(=O)NNC(=S)NCc1ccccc1	35	69*	17	15	7	-21	69*
Cc1ccc(SCCNC(=O)/C=C/c2ccccc2Cl)cc1	29	56*	28	20	-1	8	66*
COC(=O)Nc1nc2ccc(SC(C)C)cc2[nH]1	16	2	12	27	/	-27	/
O=C1NC(=O)/C(=C/c2ccccc2Oc2ccc(Cl)cc2)S1	29	48*	14	19	57*	-16	27	ATG4B confirm=59*
COC(=O)c1c(NS(=O)(=O)c2ccc3ccccc3c2)sc2c1CCCC2	29	27	30	15	32	7	/
Cc1ccccc1CSc1nnc(NC(=O)C2COc3ccccc3O2)s1 (stereo unspecified)	15	49*	26	17	18	-22	61*
CCCCn1c(=O)c2ccccc2c2ccccc2c1=O	29	64*	19	-7	/	-5	75*
CCOc1ccc2nc(N3C(=O)CNC3=S)sc2c1	34	-11	22	10	38	8	/
Cc1nc(SCC(=O)NCc2ccco2)c2c(C)c(C)sc2n1	15	3	15	8	2	-22	/
O=C(NNC(=O)c1ccc(NC(=O)c2ccccc2)cc1)c1ccc(F)cc1	-13	4	-10	-1	4	6	/
Cc1cc(C)c2sc(N(CCCN(C)C)C(=O)c3ccc(S(=O)(=O)N(C)Cc4ccccc4)cc3)nc2c1	2	42*	39	27	22	16	49
Cc1nn(-c2ccccc2)c(N)c1N=Nc1ccccc1	/	73*	/	/	12	0	81*
c1ccc(NCc2ccncc2)cc1	8	2	0	-2	7	9	/
COc1cc(NC(=O)C23CC4CC(C2)CC(n2cnc([N+](=O)[O-])n2)(C4)C3)cc(OC)c1	16	2	24	8	-1	/	/
CCCNS(=O)(=O)c1ccc(Oc2ncc(C(F)(F)F)cc2Cl)cc1	33	-11	34	24	2	/	/
CCCS(=O)(=O)c1c(S(=O)(=O)CCC)c2ccccn2c1C(=O)OC	21	-1	16	-7	3	22	/
O=C(Nc1nc(-c2cccc([N+](=O)[O-])c2)cs1)c1cccc([N+](=O)[O-])c1C(=O)O	6	79*	-1	10	-1	-7	82*
N/C(CC(=O)Nc1cccc(C(F)(F)F)c1)=N/O	24	-9	14	5	-2	/	/
O=C1CCCC2=C1C(c1ccncc1)c1c(nc(SCc3ccccc3Cl)[nH]c1=O)N2 (stereo unspecified)	3	77*	1	7	/	-4	81*
CC1(C)CC2CC(C)(CN2C(=S)Nc2ccccc2)C1 (stereo unspecified)	32	-1	3	21	-4	-6	/
O=C(CN1C(=O)/C(=C/c2ccco2)SC1=S)Nc1ccc(C(=O)O)c(O)c1	11	62*	-3	11	-1	-5	20	ATG4B confirm=57*
O=C(CSc1nnc(COc2ccccc2)n1-c1ccccc1)c1cccs1	18	54*	-3	-11	4	-15	55*
SMILES	tim23-1 inh	ATG4B inhibitor	tim10-1 inh	TIM10 inh	SKKanGAS inh	PfHsp90 yeast 2	PLA2 ctr	others
COCCCN1C(=O)c2ccc(C(=O)Nc3ccccc3Cl)cc2C1=O	6	-2	0	11	-1	13	/
COc1cc(Cl)c(C)cc1N1C(=O)CN(Cc2ccccc2)C1=S	33	52*	28	28	26	-8	69*
CS(=O)c1ccccc1-c1nc(-c2ccc([N+](=O)[O-])cc2)no1 (stereo unspecified)	/	2	/	/	/	-7	/
Cc1cc(O)c2/c(=N\N)c(-c3csc(C)n3)coc2c1	12	22	-10	4	5	-6	/
O=C(CCC(=O)NNC(=O)Nc1cccc(Cl)c1)NCc1ccccc1	3	-3	6	-15	4	-25	/
Cc1ccc(S(=O)(=O)C(C#N)c2nc3ccccc3nc2OCCO)cc1 (stereo unspecified)	27	-8	11	24	0	/	/
Cc1ccc(-c2nnc(Nc3ccc(CC(N)=O)cc3)c3ccccc23)cc1S(=O)(=O)NCC1CCCO1 (stereo unspecified)	-5	90*	-1	-5	3	-3	89*
Cc1cc(C)cc(C(=O)NCc2ccc3c(c2)OCO3)c1	26	6	8	7	-4	-10	/
COc1ccc(-c2csc(NC(=O)c3ccccc3NS(=O)(=O)c3ccc(C)cc3)n2)cc1	26	74*	18	27	54*	-11	68*
CCN(CC)c1nc(N)c2c(N)n(-c3ccccc3C)c(=S)c(C#N)c2c1C#N	20	54*	12	12	-9	/	70*
CN(CC(=O)NCCN1CCCCCC1)S(=O)(=O)c1cccc2nsnc12	3	-11	8	-1	2	-5	/
CCCCNC(=S)Nc1ccc(Cl)cc1	28	-8	12	-7	12	-18	/
CNS(=O)(=O)c1cc(-c2nnc(Nc3ccc(CC(N)=O)cc3)c3ccccc23)ccc1C	7	91*	-7	12	8	5	91*
COc1ccc2c(-c3ccccc3)cc(SCC(N)=O)nc2c1	34	58*	5	-10	-6	-13	57*
CCC(CO)n1c(SCc2cc([N+](=O)[O-])cc3c2OCOC3)nc2ccccc2c1=O (stereo unspecified)	30	43*	40	14	16	-17	55*
Cc1ccc(C(=O)NC2CCN(CC(=O)Nc3cccc([N+](=O)[O-])c3)CC2)cc1	14	0	16	11	-1	16	/

Screening data (PubChem BioAssay)
